± gives the standard deviation of the averaged measurements.

In the first assay the test system is SW480. The experiment in a line: cell viability (CellTiter-Glo) relative to plate median (fraction of plate median); higher = more viable cells. To be noted: 5 µM; treatment time 24 h; reporter: 7TFP. Summed up: (§1)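 Cells were seeded in 384-well plates; these were colorectal cancer lines stably transduced with lentiviral 7TFP or TCF4/Wnt firefly luciferase reporters. After 24 h, library compounds went in at a final 5 µM, and exposure lasted 24 h. Parallel plates were then read for firefly luciferase or CellTiterGlo luminescence, each well normalised to its plate median, with two independent replicates averaged.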
(In general: In ATP-based viability assays light output follows the ATP content of the culture.)
On to `COC(=O)[C@@H]1[C@H]2C[C@H]3c4[nH]c5ccccc5c4CCN3C[C@@H]2CC[C@@H]1O`, for which the cell viability amounted to 1.005 ± 0.0071.
Compound `CC1=C(/C=C/C(C)=C/C=C/C(C)=C/C=C/C=C(C)/C=C/C=C(C)/C=C/C2=C(C)C(=O)CCC2(C)C)C(C)(C)CCC1=O` [CANTHAXANTHIN (euglenanone)] registered a cell viability of 1.06.
The same measure, in the same setting: in the case of `CC1(C)C(=O)C=C[C@]2(C)[C@H]3CC[C@@]4(C)[C@H](c5ccoc5)OC(=O)[C@H]5O[C@]54[C@]3(C)C(=O)C[C@@H]12` it was 0.97 ± 0.033; in that of `CC(COc1ccccc1)NC(C)C(O)c1ccc(O)cc1` (centres undefined), 0.916 ± 0.017; in that of `CNCCc1ccccn1`, 0.958 ± 0.027.
The same measure, in the same setting: then `CCC(C)C(N)=O` (centres undefined) [2-Methylbutyramide], with 1.01 ± 0.018.
Turning to `CC(CCc1ccccc1)NCC(O)c1ccc(O)c(C(N)=O)c1` (centres undefined), the cell viability worked out at 0.943 ± 0.044.
Same read-out and setting: in the case of `COc1cc2c3cc1Oc1cc(ccc1O)C[C@@H]1c4c(cc(OC)c(O)c4Oc4ccc(cc4)C[C@@H]3N(C)CC2)CC[N+]1(C)C` it was 1.01 ± 0.045; in that of `CN1CCOC(c2ccccc2)c2ccccc2C1` (centres undefined), 1 ± 0.014.

The test system of the next assay is DLD1. The experiment in a line: TCF/Wnt firefly luciferase reporter signal relative to plate median (fraction of plate median); higher = higher Wnt reporter signal. The settings on record: 5 µM; treatment time 24 h; reporter: 7TFP. Summed up: as §1
On the technique in general: Reporter assays use an easily measured gene product as a stand-in for the process of interest.
Consider `Clc1ccc(CSC(Cn2ccnc2)c2ccc(Cl)cc2Cl)cc1` (centres undefined), for which the “TCF/Wnt firefly luciferase reporter signal” value was found to be 0.88 ± 0.035.
Consider `CC(=O)S[C@@H]1CC2=CC(=O)CC[C@]2(C)[C@H]2CC[C@@]3(C)[C@@H](CC[C@@]34CCC(=O)O4)[C@H]12`, for which the “TCF/Wnt firefly luciferase reporter signal” value stood at 0.878 ± 0.15.
Same read-out and setting: in the case of `CC[C@H](C)[C@@H]1NC(=O)[C@H](C)NC1=O` [Cyclo(alanylisoleucyl)] it was 1.05 ± 0.028; in that of `O=C1NCC(=O)N2CCCC12` (centres undefined) [Cyclo(glycylprolyl)], 1.2 ± 0.085.
On the same count and under the same terms, then `O=c1cc(-c2ccccc2)oc2cc(O)cc(O)c12`, with 1.03 ± 0.23; and `CCOC(=O)[C@H](CCc1ccccc1)N[C@@H](C)C(=O)N1CCC[C@H]1C(=O)O`, with 1.04 ± 0.035.
Regarding `Cc1oc(C(C)O)c2c1C(=O)c1c(O)cccc1C2=O` (centres undefined) [Bhimamycin A], the “TCF/Wnt firefly luciferase reporter signal” value was determined as 0.9925 ± 0.0092.
Turning to `CC(C)NCC(O)c1ccc2ccccc2c1` (centres undefined), the “TCF/Wnt firefly luciferase reporter signal” value is 0.962 ± 0.097.
`O=C1NS(=O)(=O)c2ccccc21`: the “TCF/Wnt firefly luciferase reporter signal” value is 1.1 ± 0.042.
Take `OC[C@H]1O[C@@H](Oc2ccc(O)cc2)[C@H](O)[C@@H](O)[C@@H]1O`: the “TCF/Wnt firefly luciferase reporter signal” value was determined as 0.963 ± 0.095.
As to `Cc1ccc2c(c1)CC[C@H]1CC(=O)CC[C@]21C`, the “TCF/Wnt firefly luciferase reporter signal” value was determined as 0.941 ± 0.13.
With `N[C@@H]1CONC1=O`, the “TCF/Wnt firefly luciferase reporter signal” value is 1.05 ± 0.028.
For the compound `COc1cc(-c2oc3cc(O)ccc3c(=O)c2O)ccc1O`, the “TCF/Wnt firefly luciferase reporter signal” value is 1 ± 0.098.
Still for that read-out and setting: in the case of `Nc1ccc(C(=O)O)cc1` it was 1.03 ± 0.035; in that of `COc1cc(OC)cc(OC)c1`, 1.13 ± 0.028; in that of `CCN(CC)C(=O)c1cccc(C)c1`, 1.03 ± 0.079.
For `O=C1NC(Cc2ccc(O)cc2)C(=O)N2CCCC12` (centres undefined) [cyclo(prolyltyrosyl)], the “TCF/Wnt firefly luciferase reporter signal” value stood at 0.998 ± 0.2.
`CC1(C)S[C@@H]2[C@H](NC(=O)[C@H](C(=O)O)c3ccsc3)C(=O)N2[C@H]1C(=O)O`: the “TCF/Wnt firefly luciferase reporter signal” value was 0.871 ± 0.069.
In the case of `CN[C@H]1CC[C@@H](c2ccc(Cl)c(Cl)c2)c2ccccc21`, the “TCF/Wnt firefly luciferase reporter signal” value was 0.796 ± 0.23.
Still for that read-out and setting: in the case of `O[C@H]1[C@H](O)[C@@H](O)[C@H](O)[C@@H](O)[C@H]1O` it was 1.12 ± 0.042.
Consider `CCCCc1nc(Cl)c(CO)n1Cc1ccc(-c2ccccc2-c2nnn[nH]2)cc1`, for which the “TCF/Wnt firefly luciferase reporter signal” value amounted to 1.08 ± 0.25.
Consider `CO/C=C/C(=O)c1cc2cnc3c(=N)cc(NC(C)=O)c([nH]1)c23` [Lymphostin], for which the “TCF/Wnt firefly luciferase reporter signal” value was determined as 0.891 ± 0.011.
As for `CC/C(=C(/CC)c1ccc(O)cc1)c1ccc(O)cc1`, the “TCF/Wnt firefly luciferase reporter signal” value came to 1.06 ± 0.18.
As to `CC(O)(P(=O)(O)O)P(=O)(O)O`, the “TCF/Wnt firefly luciferase reporter signal” value stood at 1 ± 0.13.
For `NC[C@@H]1O[C@H](O[C@H]2[C@@H](O)[C@H](O[C@@H]3[C@@H](O)[C@H](N)C[C@H](N)[C@H]3O[C@H]3O[C@H](CO)[C@@H](O)[C@H](O)[C@H]3N)O[C@@H]2CO)[C@H](N)[C@@H](O)[C@@H]1O`, the “TCF/Wnt firefly luciferase reporter signal” value is 0.901 ± 0.043.
In the case of `CCC(=O)OCC(=O)[C@@]1(OC(=O)CC)[C@H](C)CC2C3C([C@@H](O)C[C@@]21C)[C@@]1(C)C=CC(=O)C=C1C[C@H]3Cl` (some centres undefined), the “TCF/Wnt firefly luciferase reporter signal” value is 0.9755 ± 0.0078.
The same measure, in the same setting: in the case of `CC(C)(S)[C@@H](N)C(=O)O` it was 1.09 ± 0.014; in that of `C=CC[C@@H]1/C=C(\C)C[C@H](C)C[C@H](OC)[C@H]2O[C@@](O)(C(=O)C(=O)N3CCCC[C@H]3C(=O)O[C@H](/C(C)=C/[C@@H]3CC[C@@H](O)[C@H](OC)C3)[C@H](C)[C@@H](O)CC1=O)[C@H](C)C[C@@H]2OC`, 1.08 ± 0.042; in that of `COc1ccc(-c2cc(=O)c3c(O)c(OC)c(OC)c(OC)c3o2)cc1OC`, 0.964 ± 0.065.
Still for that read-out and setting: then `CC(=O)O[C@H]1CC[C@]2(C)[C@H]3CC=C4[C@@H]5CC(C)(C)CC[C@]5(C(=O)O)CC[C@@]4(C)[C@]3(C)CC[C@H]2C1(C)C`, with 1.03; and `Cc1cc(C)cc(OCC2CNC(=O)O2)c1` (centres undefined), with 1.02.
As for `COC(=O)[C@@H]1[C@H]2C[C@H]3c4[nH]c5ccccc5c4CCN3C[C@@H]2CC[C@@H]1O`, the “TCF/Wnt firefly luciferase reporter signal” value was 0.919 ± 0.16.
The same measure, in the same setting: in the case of `CC1=C(/C=C/C(C)=C/C=C/C(C)=C/C=C/C=C(C)/C=C/C=C(C)/C=C/C2=C(C)C(=O)CCC2(C)C)C(C)(C)CCC1=O` [CANTHAXANTHIN (euglenanone)] it was 1.115 ± 0.0071.
In the case of `CC1(C)C(=O)C=C[C@]2(C)[C@H]3CC[C@@]4(C)[C@H](c5ccoc5)OC(=O)[C@H]5O[C@]54[C@]3(C)C(=O)C[C@@H]12`, the “TCF/Wnt firefly luciferase reporter signal” value is 0.871 ± 0.093.
On to `CC(COc1ccccc1)NC(C)C(O)c1ccc(O)cc1` (centres undefined), for which the “TCF/Wnt firefly luciferase reporter signal” value is 1.18 ± 0.05.
On to `CNCCc1ccccn1`, for which the “TCF/Wnt firefly luciferase reporter signal” value worked out at 1.08 ± 0.21.
Turning to `CCC(C)C(N)=O` (centres undefined) [2-Methylbutyramide], the “TCF/Wnt firefly luciferase reporter signal” value came to 1.16 ± 0.071.
For `CC(CCc1ccccc1)NCC(O)c1ccc(O)c(C(N)=O)c1` (centres undefined), the “TCF/Wnt firefly luciferase reporter signal” value worked out at 0.935 ± 0.012.
On the same count and under the same terms, in the case of `COc1cc2c3cc1Oc1cc(ccc1O)C[C@@H]1c4c(cc(OC)c(O)c4Oc4ccc(cc4)C[C@@H]3N(C)CC2)CC[N+]1(C)C` it was 0.977 ± 0.089; in that of `CN1CCOC(c2ccccc2)c2ccccc2C1` (centres undefined), 0.9875 ± 0.0035.

For the origin of these results see the supplement of paper PMC6522484.
